Rows were chosen to be rich in hits. Some 19% of all compounds tested hit in one or more screens of this group.
CHX counter: Cycloheximide Counterscreen for Small Molecule Inhibitors of Shiga Toxin | AID 2314, 2010 | max response, % | cell reporter, cycloheximide protein synthesis inhibition counterscreen | 300,000 tested, 12% active; in the data active means max response mostly above about 13%, no sharp cut-off; inactive means mostly below about 14%; further: read at 38.3 µM for the half of the compounds with a filed dose; 0% is about no effect
Pf growth 96h: Primary qHTS for delayed death inhibitors of the malarial parasite plastid, 96 hour incubation; P. falciparum luciferase reporter growth, 96 h; Potency, µM (series often up to 28.7 µM), without a hit: top-dose activity change, negative = inhibition, usual class: inhibitors; 320,000 tested, 6.9% active; AID 504834, 2011; further: potency means the concentration at half of the fitted maximal effect; on the % scale 0 is the no-effect control and ±100 the full control effect
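Two parasite generations (96 h, 37 C, 5% CO2) of compound exposure in infected erythrocytes (0.05% parasitemia, 2% hematocrit). Luciferase-reporter P. falciparum; decreased luminescence indicates inhibited growth, aimed at apicoplast-acting delayed death.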
Pf growth 48h: Primary qHTS for delayed death inhibitors of the malarial parasite plastid, 48 hour incubation; P. falciparum luciferase growth in erythrocytes, 48 h; Potency, µM (series often up to 28.7 µM), inactives show at the top dose activity change, negative = inhibition, usual class: inhibitors; 310,000 tested, 5.9% active; AID 504832, 2011; further: potency means the concentration at half of the fitted maximal effect; on the % scale 0 is the no-effect control and ±100 the full control effect
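A one-generation exposure of luciferase-tagged malaria parasites in RPMI 1640/Albumax erythrocyte culture, 37 C and 5% CO2. Inhibition is inferred from decreased luminescence after adding detection reagent.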
Shiga inhibitor: A qHTS for Small Molecule Inhibitors of Shiga Toxin; Vero cells, Shiga toxin protein synthesis inhibition reporter; inhibition, % at 38.7 µM; 290,000 tested, 9.2% active; in the data active means inhibition mostly above about 28%, no sharp cut-off; inactive means mostly below about 43%; further: 0% is about no effect
AMA1 RON2 block: qHTS for Inhibitors of AMA1-RON; Towards Development of Antimalarial Drug Lead: Primary Screen; Plasmodium falciparum AMA1 (3D7) - RON2 peptide interaction; AlphaScreen AMA1-biotinylated RON2 peptide binding; Potency, µM (top dose mostly 58.2 µM), inactives show at the highest dose activity change, negative = inhibition, actives largely listed as inhibitors; 360,000 tested, 0.2% active; AID 720542, 2013;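 further: potency means the concentration at half of the fitted maximal effect; 0% = vehicle wells and -100% = peptide control; nearly all actives have a fitted effect of over 45% in size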
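AMA1 (3D7) with his tag at 25 nM final met compounds first, then biotinylated RON2 peptide at 25 nM; detection used donor plus acceptor beads, 10 µg/mL apiece, read by AlphaScreen after 30 min at room temperature.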
SARS PLpro yeast: qHTS of Yeast-based Assay for SARS-CoV PLP. S. cerevisiae expressing SARS-CoV PLpro, growth rescue. Potency, µM (series often up to 32.9 µM), without a hit: top-dose activity, positive = growth rescue, hits mostly activators. 330,000 tested, 0.19% active; calls by dose curve; further: potency means the concentration at half of the fitted maximal effect; 0% is about no effect; nearly all actives have a fitted effect of over 55% in size
* marks the source's active call; other numbers are inactive results; [ ] = dose if it differs, or a comment. Unless noted, the call rests on the fitted dose curve; in most records, active means well fitted curve in the direction sought with a large enough effect; inconclusive means small, poorly fitted or top-dose-only effect, or another doubt; inactive means no such curve, though single readings can be large; an effect the other way counts as inactive or inconclusive.

How did COc1ccc(C2=NN(CN3C(=O)C(=O)c4ccccc43)C(c3ccc(Br)cc3)C2)cc1 (stereo unspecified) do in these assays?
CHX counter: 32.1*; Pf growth 96h: 11.0%; Shiga inhibitor: 46.3; AMA1 RON2 block: -6.6%; SARS PLpro yeast: 2.7%

How did C/C(=N\NC(=O)c1ccccc1O)c1c(O)n(C2CCCCC2)c(=O)[nH]c1=O do in these assays?
CHX counter: 23.4*; Pf growth 96h: inconclusive; Pf growth 48h: inconclusive; Shiga inhibitor: 41.2*; AMA1 RON2 block: 64.2%; SARS PLpro yeast: 2.8%

Results for CCOC(=O)[C@@H](C)N(Cc1ccc(OC)cc1)S(=O)(=O)N(Cc1ccccc1)[C@H](C(=O)OC)C(C)C ?
Pf growth 96h: inconclusive; Pf growth 48h: 10.4µM*; AMA1 RON2 block: 1.9%; SARS PLpro yeast: -4.8%

How did COc1ccc(C(=O)C(=O)N2CCN(c3ccccc3F)CC2)cc1 do in these assays?
AMA1 RON2 block: 4.4%

What do the screens show for `O=C(Nc1ccc(N2CCCC(O)C2)cc1)c1snc2c(=O)[nH]cnc12` (stereo unspecified)?
CHX counter: 0.2; Pf growth 96h: 41.6%; Shiga inhibitor: 21.1; AMA1 RON2 block: -1.5%; SARS PLpro yeast: -2.2%

Results for CCOC(=O)c1c(C)c(C(=O)Nc2ccc3c(c2)OCCO3)c(C)n1C ?
CHX counter: 21.6*; Pf growth 96h: 40.5%; Pf growth 48h: inconclusive; Shiga inhibitor: 55.3*; AMA1 RON2 block: -3.5%; SARS PLpro yeast: 4.5%

Results for O=C(NCCN1CCC(n2c(=O)[nH]c3ccccc32)CC1)c1ccc(F)cc1Cl ?
AMA1 RON2 block: -2.7%

What do the screens show for `Cc1cc2ccccc2n2c(SCC(=O)NCC3CCCO3)nnc12` (stereo unspecified)?
CHX counter: 6.3; Pf growth 96h: 13.1%; Pf growth 48h: -6.1%; Shiga inhibitor: -23.3; AMA1 RON2 block: 4.9%; SARS PLpro yeast: -0.9%

How did CC(C)N(CC(O)c1cccc([N+](=O)[O-])c1)C(C)C (stereo unspecified) do in these assays?
CHX counter: -4.6; Pf growth 96h: 13.9%; Pf growth 48h: inconclusive; Shiga inhibitor: -11.8; AMA1 RON2 block: 5.3%; SARS PLpro yeast: 4.2%

Results for COc1cc2nc(NC(=O)c3ccccc3)sc(=O)c2cc1OC ?
CHX counter: -3.8; Pf growth 96h: 11.1%; Pf growth 48h: 0.5%; Shiga inhibitor: -2.7; AMA1 RON2 block: 7.3%; SARS PLpro yeast: 0.3%

Results for O=C(O)C1CCC(CNS(=O)(=O)c2ccccc2)CC1 (stereo unspecified) ?
CHX counter: -6.5; Pf growth 96h: 5.3%; Pf growth 48h: 6.2%[0.00184 µM]; Shiga inhibitor: -5.6; AMA1 RON2 block: 2.3%; SARS PLpro yeast: 0.4%

What do the screens show for `OCCNc1nc(NCc2ccccc2)c2ccccc2n1`?
CHX counter: -1.4; Pf growth 96h: 11.7µM*; Pf growth 48h: inconclusive; Shiga inhibitor: -4.5; AMA1 RON2 block: -1.7%; SARS PLpro yeast: -6.6%

What do the screens show for `COc1ccc(C2=NN(C(=O)CN3CCCC3)C(c3ccc(OC)cc3)C2)cc1` (stereo unspecified)?
CHX counter: 7.8; Pf growth 96h: inconclusive; Pf growth 48h: inconclusive; Shiga inhibitor: 21.6; AMA1 RON2 block: -8.7%; SARS PLpro yeast: 5.0%

How did CN(C)CC(O)COC(c1ccccc1)c1ccccc1 (stereo unspecified) do in these assays?
CHX counter: 8.5; Pf growth 96h: -3.6%; Pf growth 48h: -10.4%; Shiga inhibitor: -1.9; AMA1 RON2 block: 7.6%; SARS PLpro yeast: -0.8%

What do the screens show for `Cc1cc(C(=O)CN2C(=O)C(=O)N(CCC3=CCCCC3)C2=O)c(C)n1C`?
AMA1 RON2 block: 20.0%[11.6 µM]; SARS PLpro yeast: -1.2%

Results for NC1=NC[C@H](Cc2ccccc2)N1CCCCC1CCCCC1 ?
CHX counter: -0.5; Pf growth 96h: 11.7µM*; Pf growth 48h: inconclusive; Shiga inhibitor: 0.7; AMA1 RON2 block: 10.4%; SARS PLpro yeast: -5.5%

Results for Cc1cccc2c1ncc1c(=O)n(-c3ccccc3)[nH]c12 ?
CHX counter: 29.6*; Pf growth 96h: inconclusive; Pf growth 48h: -11.2%; Shiga inhibitor: 90.5*; AMA1 RON2 block: -5.5%; SARS PLpro yeast: 0.2%

Results for O=C(O)CCc1ccc(-c2ccc(Cl)cc2)o1 ?
CHX counter: 12.1; Pf growth 96h: inconclusive; Shiga inhibitor: 35.8; AMA1 RON2 block: 8.9%; SARS PLpro yeast: -37.0%

How did COc1ccc2c(c1)C(C)=CC(C)(C)N2S(=O)(=O)c1ccc(Br)cc1 do in these assays?
CHX counter: -3.2; Pf growth 96h: -11.5%; Pf growth 48h: 9.28µM*; Shiga inhibitor: 14.9; AMA1 RON2 block: 8.6%; SARS PLpro yeast: -4.2%

Results for Cc1ccc(Cn2nnnc2CN2CCC(c3nc4ccc(Cl)cc4[nH]3)CC2)cc1 ?
CHX counter: -0.7; Pf growth 96h: inconclusive; Pf growth 48h: inconclusive; Shiga inhibitor: -7.3; AMA1 RON2 block: -24.1%; SARS PLpro yeast: -12.4%

What do the screens show for `C=C[C@H](CC(C)C)N(Cc1ccccc1)S(=O)(=O)N(Cc1ccc(OC)cc1)[C@H](C=C)CC(C)C`?
Pf growth 96h: inconclusive; Pf growth 48h: 5.22µM*; AMA1 RON2 block: -0.9%; SARS PLpro yeast: 2.9%

Results for COc1ccc(/C=N/NC(=O)CNC(=O)c2cccs2)cc1 ?
CHX counter: 16.9; Pf growth 96h: 12.3%; Pf growth 48h: 45.5%; Shiga inhibitor: 45.2; AMA1 RON2 block: 12.6%[2.32 µM]; SARS PLpro yeast: -10.0%

What do the screens show for `O=C(Nc1nc2c(s1)CN(Cc1ccccc1)CC2)C1CCC1`?
CHX counter: 31.1*; Pf growth 96h: -6.1%; Pf growth 48h: 36.8%[5.75 µM]; Shiga inhibitor: 74.2*; AMA1 RON2 block: -14.4%; SARS PLpro yeast: 0.5%

Results for NC1=NC[C@@H](CC2CCCCC2)N1CCc1cc(C(F)(F)F)cc(C(F)(F)F)c1 ?
AMA1 RON2 block: 1.1%; SARS PLpro yeast: -1.1%

Results for O=C(O)CCc1ccc(-c2ccc(Br)cc2)o1 ?
CHX counter: 9.4; Pf growth 96h: -1.8%; Pf growth 48h: 11.0%; Shiga inhibitor: 38.9*; AMA1 RON2 block: 32.3%; SARS PLpro yeast: -27.9%

How did COc1ccc(N=N/C(=C\O)C(=O)c2cccs2)cc1 do in these assays?
CHX counter: 39.1*; Pf growth 96h: 76.8%; Pf growth 48h: 193.2%; Shiga inhibitor: 58.0*; AMA1 RON2 block: -29.7%; SARS PLpro yeast: -5.2%

What do the screens show for `CC(=O)O[C@@]12CO[C@@H]1C[C@H](O)[C@@]1(C)C(=O)[C@H](O)C3=C(C)[C@@H](OC(=O)C(O)[C@@H](NC(=O)OC(C)(C)C)c4ccccc4)C[C@@](O)([C@@H](OC(=O)c4ccccc4)[C@H]21)C3(C)C` (stereo partly specified)?
Pf growth 96h: 0.0135µM*; Pf growth 48h: 0.0135µM*

Assay outcomes: PubChem BioAssay, National Center for Advancing Translational Sciences (NCATS)
